PubChem BioAssay AID651710 (Broad Institute, 2012)
Several values for one entry are separate records, joined by “and”; a condition that tells them apart may be missing. Equal entries are not always repeated. The whole screen tested about 360,000 compounds, of which about 1,600 (0.44%) were called active.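 How the source made its calls: active means every replicate showing at least 50% inhibition; inconclusive means mean inhibition at least 50% but not in every replicate; inactive means the rest.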 The list comes from a sample in which actives are over-represented; it also holds similar structures and randomly drawn compounds.

Biological target: DNA repair protein RAD52 homolog (Homo sapiens) (UniProt P43351)
Sequence (P43351 whole entry, looked up): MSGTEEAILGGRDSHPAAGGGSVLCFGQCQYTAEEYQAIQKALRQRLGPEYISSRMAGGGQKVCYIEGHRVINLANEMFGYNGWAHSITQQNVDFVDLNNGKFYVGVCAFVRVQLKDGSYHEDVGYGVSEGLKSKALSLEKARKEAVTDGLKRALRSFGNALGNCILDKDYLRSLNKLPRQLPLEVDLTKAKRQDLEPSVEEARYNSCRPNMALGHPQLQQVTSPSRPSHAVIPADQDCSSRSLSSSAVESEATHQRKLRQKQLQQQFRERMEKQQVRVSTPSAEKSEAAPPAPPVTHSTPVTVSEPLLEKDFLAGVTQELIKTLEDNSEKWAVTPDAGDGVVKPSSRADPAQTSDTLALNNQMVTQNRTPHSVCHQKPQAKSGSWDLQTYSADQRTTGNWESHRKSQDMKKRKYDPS
Experiment: blockers of RAD52 strand annealing activity – biochemical, FRET, single point, set 2, primary screen (AID 651710)
Conditions: recombinant RAD52 DNA annealing, FRET fluorescence; at 18.7 µM; active compounds read high

For `COCCNc1nc(Nc2ccccc2Cl)c2sc(-c3ccccc3)cc2n1`, which inhibition is on record?
Its inhibition is -21.9% (inactive).

`C/C=C/c1ccc(C2[C@H]3CNC[C@@H]2N3Cc2cccc(F)c2)cc1` (stereo partly specified) was tested. Which inhibition did it give?
Its inhibition is 16.5% (inactive).

`CC(=O)Nc1cc(-c2cccc(CO)c2)cn2c(-c3cccc(C(F)(F)F)c3)cnc12` was tested. Which inhibition did it give?
The inhibition was -17.3% (inactive).

With `CC(C)NC(=O)N(C)C[C@H]1OCCCC[C@H](C)Oc2ccc(NC(=O)Nc3ccc(C(F)(F)F)cc3)cc2C(=O)N([C@H](C)CO)C[C@@H]1C` as the molecule, how does the inhibition read?
The inhibition was -13.2% (inactive).

`COc1ccc(N(Cc2ccc(N(C)C)cc2)C(=O)c2ccc(S(C)(=O)=O)cc2)cc1` was tested. Which inhibition did it give?
The inhibition was 2.51% (inactive).

For `CCN(CC)CCC(c1ccc2c(c1)OCO2)c1c(OC)cc(OC)c2c(-c3ccccc3)cc(=O)oc12` (stereo unspecified), which inhibition is on record?
The inhibition was 54.9% (active).

With `CN(C)CC#Cc1ccc([C@H]2[C@H](CO)N3CCCCN(CC4CC4)C[C@@H]23)cc1` as the molecule, how does the inhibition read?
The inhibition was 65.4% (active).

How did the inhibition turn out when `Cc1c(CCOC(=O)CC23CC4CC(CC(C)(C4)C2)C3)sc[n+]1Cc1ccc([N+](=O)[O-])cc1` was run?
Its inhibition is 57.8% (active).

How did the inhibition turn out when `c1ccc2cc3c(NCCN4CCOCC4)ccnc3cc2c1` was run?
The inhibition was 79% (active).

How did the inhibition turn out when `COc1ccc(C(=O)COC(=O)c2ccc([N+](=O)[O-])s2)cc1OC` was run?
Its inhibition is -8.04% (inactive).

With `CCC1CCCCN1CCCNC(=O)c1cc2c(Cl)nc3ccccc3c2s1` (stereo unspecified) as the molecule, how does the inhibition read?
The inhibition was 64.2% (active).

For `NCCCCCC(=O)N/N=C/c1ccc2nccnc2c1`, which inhibition is on record?
Its inhibition is 87.9% (active).

Which inhibition does the source give for `COc1cccc(C(=O)Nc2ccc3c(c2)C(=O)N(C)C[C@@H](OC)[C@H](C)CN(C(=O)C2CCOCC2)[C@H](C)CO3)c1` here?
The inhibition was -0.027% (inactive).

How did the inhibition turn out when `C[C@@H]1CN([C@H](C)CO)C(=O)c2cc(NS(=O)(=O)c3ccc(Cl)cc3)ccc2O[C@@H](C)CCCCO[C@H]1CN(C)Cc1ccccc1` was run?
The inhibition was 64.2% (active).

With `C[C@@H]1CN([C@H](C)CO)C(=O)CCCn2cc(nn2)CO[C@H]1CN(C)C(=O)Nc1ccc(N2CCCCC2)cc1` as the molecule, how does the inhibition read?
Its inhibition is -12.3% (inactive) and -1.13% (inactive) and -23.2% (inactive).

With `O=C(NCCN1CCN(Cc2ccccc2)CC1)c1cc2c(=O)[nH]c3ccccc3c2s1` as the molecule, how does the inhibition read?
Its inhibition is -32.4% (inactive).

With `C[C@@H]1CCCCO[C@H](CN(C)C(=O)CCCN(C)C)[C@H](C)CN([C@@H](C)CO)C(=O)c2cc(NS(=O)(=O)c3ccc(Cl)cc3)ccc2O1` as the molecule, how does the inhibition read?
The inhibition was 52.5% (active).

Which inhibition does the source give for `COc1ccc(-n2nnnc2SCC(=O)c2ccc(OC)c(OC)c2)cc1` here?
Its inhibition is -22.4% (inactive).

For `COc1cccc(NC(=O)Nc2ccc3c(c2)C(=O)N(C)C[C@@H](OC)[C@H](C)CN(CC2CC2)[C@H](C)CO3)c1`, which inhibition is on record?
Its inhibition is 58.2% (active).

How did the inhibition turn out when `CCCNC(=O)C[C@H]1C[C@H]2c3cc(NC(=O)NC4CCCCC4)ccc3O[C@H]2[C@H](CO)O1` was run?
Its inhibition is 3.19% (inactive).

`CO[C@H]1CN(C)C(=O)c2cc(NC(=O)Nc3ccccc3F)ccc2OC[C@H](C)N(C)C[C@H]1C` was tested. Which inhibition did it give?
Its inhibition is 4.64% (inactive).

Which inhibition does the source give for `O=C(c1cnccn1)N1CC(=O)N2[C@H](C1)[C@@H](c1ccc(C#CC3CCCCC3)cc1)[C@@H]2CO` here?
Its inhibition is 13.7% (inactive).

Which inhibition does the source give for `C[C@@H]1CN([C@H](C)CO)C(=O)Cc2cc(NC(=O)CCCN(C)C)ccc2O[C@@H]1CN(C)Cc1ccc(Oc2ccccc2)cc1` here?
The inhibition was 54.4% (inactive).

`CO[C@H]1CN(C)C(=O)c2cc(NC(=O)Nc3ccccc3)ccc2OC[C@@H](C)N(C(=O)Nc2c(C)noc2C)C[C@@H]1C` was tested. Which inhibition did it give?
Its inhibition is 8.84% (inactive).

With `O=C(NC1CCC1)[C@H]1[C@H](CO)[C@H]2Cn3c(ccc(C4=CCCCC4)c3=O)[C@@H]1N2CC1CC1` as the molecule, how does the inhibition read?
The inhibition was 1.51% (inactive).

Which inhibition does the source give for `CCN1CCCC1CNC(=O)c1cc2cc(OC)c(OC)cc2[nH]1` (stereo unspecified) here?
Its inhibition is 2.51% (inactive).

How did the inhibition turn out when `Cc1ccc(C(=O)N/C(=C\c2ccc(F)cc2)C(=O)NCCN2CCOCC2)cc1` was run?
Its inhibition is -4.68% (inactive).

For `CC(C)NC(=O)N(C)C[C@H]1OCCCC[C@H](C)Oc2ccc(NC(=O)CCC(F)(F)F)cc2C(=O)N([C@@H](C)CO)C[C@@H]1C`, which inhibition is on record?
Its inhibition is -0.514% (inactive).

For `O=C(C1CCCCC1)N1CC(=O)N2[C@H](CO)[C@@H](c3ccc(-c4ccccc4F)cc3)[C@@H]2C1`, which inhibition is on record?
Its inhibition is -8.61% (inactive).

With `CN1C(=O)c2cc(NC(=O)C3CCOCC3)ccc2OC[C@@H]2O[C@H](CC(=O)NCc3ccccc3F)CC[C@H]21` as the molecule, how does the inhibition read?
The inhibition was -6.2% (inactive).

How did the inhibition turn out when `COc1ccc(-c2ccc3c(c2)[C@@H]2[C@@H](CCN2C(=O)NC2CCCC2)[C@@H](CO)N3C)cc1` was run?
The inhibition was -19% (inactive).

`CO[C@@H]1CN(C)C(=O)c2cc(NC(=O)NC(C)C)ccc2OC[C@@H](C)N(CC2CC2)C[C@@H]1C` was tested. Which inhibition did it give?
The inhibition was -2.47% (inactive).

Which inhibition does the source give for `CC(=O)N(C)C[C@H]1Oc2ncc(C#CC3(O)CCCC3)cc2C(=O)N([C@@H](C)CO)C[C@@H]1C` here?
Its inhibition is 9.64% (inactive).

`Nc1ccc(OCC(O)C[n+]2ccc(CCS(=O)(=O)[O-])cc2)cc1` (stereo unspecified) was tested. Which inhibition did it give?
The inhibition was 58.1% (active).

Which inhibition does the source give for `CC(=O)c1cccc(-c2cnc3c(NC=O)cc(-c4ccccc4Oc4ccccc4)cn23)c1` here?
The inhibition was -29.2% (inactive).

How did the inhibition turn out when `COCCNc1nc(NCc2ccc(NC(C)=O)cc2)c2sccc2n1` was run?
Its inhibition is -6.25% (inactive).

For `CCc1ccc(S(=O)(=O)NCC(O)COc2ccc(OC)cc2)cc1` (stereo unspecified), which inhibition is on record?
The inhibition was -8.48% (inactive).

`CC(=O)c1cccc(-c2cnc3c(NC=O)cc(-c4ccc(N5CCN(C)CC5)cc4)cn23)c1` was tested. Which inhibition did it give?
Its inhibition is 73.8% (active).

Which inhibition does the source give for `C[C@H](CO)N1C[C@H](C)[C@H](CN(C)S(=O)(=O)c2cn(C)cn2)Oc2c(NC(=O)c3ccc(-c4nccs4)cc3)cccc2C1=O` here?
The inhibition was 7.43% (inactive).

For `O=C(C1CCCCC1)N1CC2(C1)[C@H](c1ccccc1)[C@H](CO)N2CC1CCCC1`, which inhibition is on record?
Its inhibition is -23.5% (inactive).

Which inhibition does the source give for `Cn1cnc(S(=O)(=O)N2CCCCN3[C@H](CO)[C@@H](c4ccc(-c5ccc(F)cc5)cc4)[C@@H]3C2)c1` here?
The inhibition was -27.5% (inactive).

Which inhibition does the source give for `CC(C)NC(=O)Nc1ccc2c(c1)C(=O)N([C@@H](C)CO)C[C@H](C)[C@@H](CN(C)S(C)(=O)=O)O2` here?
Its inhibition is -11% (inactive).

How did the inhibition turn out when `CS(=O)(=O)N1CC2(C1)[C@H](c1ccccc1)[C@H](CO)N2Cc1ccc(F)cc1` was run?
Its inhibition is -16.8% (inactive).

How did the inhibition turn out when `C[C@H](CO)N1C[C@H](C)[C@@H](CN(C)Cc2ccncc2)OCCCC[C@H](C)Oc2ccc(NS(=O)(=O)c3ccc(Cl)cc3)cc2C1=O` was run?
Its inhibition is -15.9% (inactive).

For `CC(=O)N1[C@@H](CO)[C@H](c2ccccc2)[C@@H]1CN(C(=O)c1ccccc1)C(C)C`, which inhibition is on record?
The inhibition was -18% (inactive).

How did the inhibition turn out when `C[C@H](CO)N1C[C@H](C)[C@@H](CN(C)Cc2ccc(Cl)c(Cl)c2)Oc2ccc(NS(=O)(=O)c3ccccc3)cc2C1=O` was run?
The inhibition was -11.9% (inactive).

How did the inhibition turn out when `CC(=O)Nc1ccc(Nc2c3ccccc3nc3ccccc23)cc1` was run?
Its inhibition is 91.2% (active).

For `COCCNC(=O)C[C@@H]1C[C@@H]2c3cc(NC(=O)Nc4ccc(C(F)(F)F)cc4)ccc3O[C@@H]2[C@@H](CO)O1`, which inhibition is on record?
Its inhibition is 1.63% (inactive).

How did the inhibition turn out when `CC(C)CC#Cc1ccc2c(c1)O[C@H](CN(C)S(=O)(=O)c1cccc(F)c1)[C@@H](C)CN([C@@H](C)CO)S2(=O)=O` was run?
Its inhibition is 10.9% (inactive).

For `Cc1cccc(C)c1OCCN1CCOCC1`, which inhibition is on record?
Its inhibition is -1.02% (inactive).

For `COc1ccc2[nH]c3c(C)c4cc[n+](C)cc4c(C)c3c2c1`, which inhibition is on record?
The inhibition was 94.3% (active).

How did the inhibition turn out when `Clc1ccc2nc(-c3ccccc3)nc(C(Cl)Cl)c2c1` was run?
Its inhibition is -10.7% (inactive).

Which inhibition does the source give for `CC(=O)N(C)C[C@@H]1Oc2cc(-c3ccncc3)ccc2S(=O)(=O)N([C@@H](C)CO)C[C@H]1C` here?
Its inhibition is 3.3% (inactive).

How did the inhibition turn out when `Cc1noc(C)c1NC(=O)Nc1cccc2c1O[C@@H](CN(C)C(=O)Nc1ccc(C(F)(F)F)cc1)[C@@H](C)CN([C@@H](C)CO)C2=O` was run?
Its inhibition is -2.22% (inactive).

With `O=C(C1CCC1)N1C[C@@H]2N[C@H](C1)C2c1ccc(-c2cncnc2)cc1` (stereo partly specified) as the molecule, how does the inhibition read?
The inhibition was 17.7% (inactive).

How did the inhibition turn out when `C[C@@H]1CN([C@@H](C)CO)C(=O)c2cc(NS(=O)(=O)c3cn(C)cn3)ccc2O[C@@H](C)CCCCO[C@H]1CN(C)S(=O)(=O)c1cccs1` was run?
The inhibition was 99.3% (active).

How did the inhibition turn out when `C[C@@H]1CN([C@@H](C)CO)C(=O)c2cc(NC(=O)Nc3ccc4c(c3)OCO4)ccc2O[C@@H](C)CCCCO[C@@H]1CN(C)Cc1ccccc1` was run?
Its inhibition is -6.98% (inactive).

With `O=C(c1ccccc1)N1CCN(c2cc(-c3ccccc3)nc3cc(-c4cccc(Cl)c4)nn23)CC1` as the molecule, how does the inhibition read?
Its inhibition is -9.17% (inactive).

How did the inhibition turn out when `COc1cccc(NC(=O)Nc2ccc3c(c2)OC[C@@H](C)NC[C@@H](C)[C@H](OC)CN(C)C3=O)c1` was run?
The inhibition was 84.4% (active).

`COCC(=O)N1CC(=O)N2[C@H](C1)[C@H](c1ccc(C#CC3CCCCC3)cc1)[C@@H]2CO` was tested. Which inhibition did it give?
Its inhibition is 6.1% (inactive).

With `C[C@@H]1CCCCO[C@@H](CN(C)C)[C@@H](C)CN([C@H](C)CO)C(=O)c2cc(NC(=O)c3ccncc3)ccc2O1` as the molecule, how does the inhibition read?
The inhibition was -19.4% (inactive).

`CC(O)c1ccc(OCCN(C)c2ccccn2)cc1` (stereo unspecified) was tested. Which inhibition did it give?
The inhibition was -7.28% (inactive).

For `CC=Cc1ccc2n(c1=O)C[C@@H]1[C@@H](CO)[C@H](C(=O)NCCC)[C@H]2N1C(=O)C1CC1` (mixture of isomers), which inhibition is on record?
Its inhibition is 6.42% (inactive).

How did the inhibition turn out when `CO[C@@H]1CN(C)C(=O)c2cc(NC(=O)C3CC3)ccc2OC[C@@H](C)N(Cc2ccc(F)cc2)C[C@@H]1C` was run?
The inhibition was -6.33% (inactive).

Which inhibition does the source give for `OC[C@@H]1[C@H](c2ccc(C#Cc3ccccc3)cc2)[C@@H]2CN(Cc3cncnc3)CCCCN12` here?
The inhibition was -7.81% (inactive).

With `CCCC#Cc1ccc([C@H]2[C@@H](CO)N3CCCCN(C(=O)c4ccc5c(c4)OCO5)C[C@@H]23)cc1` as the molecule, how does the inhibition read?
Its inhibition is -42.9% (inactive).
